Experimental data as given in PubChem BioAssay (EPA / NIEHS).
Several values for one entry are separate records, joined by “and”; a condition that tells them apart may be missing. Equal entries are not always repeated. Some compounds were tested as several samples or in several runs, with calls that do not always agree. Activity calls are given as the source filed them. The calls were made as follows: active = hit-call score of the fitted dose curve at least 0.9, where 1 is the maximum; inactive = score below 0.9.

Experiment: BSK_3C_uPAR: BioMAP Diversity Plus: 3C Assay for Urokinase-type plasminogen activator receptor (uPAR) Biomarker Activity (AID 2282998)
Settings: BioMAP 3C HUVEC, uPAR biomarker ELISA; actives raise or lower the signal
Outline: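 Cell-surface uPAR on HUVEC (3C system) read by ELISA at 24 h post-treatment, with DMSO as baseline and fitting in both directions. Parallel cultures stained with SRB to flag overt cytotoxicity.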

| SMILES | outcome | AC50 |
| --- | --- | --- |
| NCC(F)(F)C(F)(F)C(F)(F)C(F)(F)C(F)(F)C(F)(F)F | inactive | – |
| O=C1c2c(O)ccc(Nc3ccc(CCO)cc3)c2C(=O)c2c([N+](=O)[O-])ccc(O)c21 | – | 4.7 µM (active) |
| O=S(=O)(Cl)C(F)(F)C(F)(F)C(F)(F)C(F)(F)C(F)(F)C(F)(F)C(F)(F)C(F)(F)F | – | 45.8 µM (active) and 47.4 µM (active) |
| NC(=O)C(F)(F)C(F)(F)C(F)(F)C(F)(F)C(N)=O | inactive | – |
| OCC(F)(F)C(F)(F)C(F)(F)CO | inactive | – |
| CCN(CCO)S(=O)(=O)C(F)(F)C(F)(F)C(F)(F)C(F)(F)C(F)(F)C(F)(F)C(F)(F)C(F)(F)F | inactive | 8.1 µM (active) |
| NC(=O)C(F)(F)C(F)(F)C(F)(F)C(F)F | inactive | – |
| O=C=Nc1cccc2c(N=C=O)cccc12 | inactive | – |
| CC1=CC2C3C=CC(C3)C2C1C (centres undefined) | inactive | – |
| O=C=NCc1cccc(CN=C=O)c1 | inactive | – |
| O=C(O)C(F)(F)OC(F)(F)C(F)(F)OC(F)(F)C(F)(F)OC(F)(F)F | inactive | – |
| NC(O)(C(F)(F)F)C(F)(F)F | inactive | – |
| O=C(Cl)C(F)(F)C(F)(F)C(F)(F)C(F)(F)C(F)(F)C(F)(F)C(F)(F)F | inactive | – |
| O=C(F)C1(F)C(F)(F)C(F)(F)C(F)(F)C(F)(F)C1(F)F | inactive | – |
| CCN(CC)c1ccc(C=O)cc1 | inactive | – |
| Cc1ccc(S(=O)(=O)C(I)I)cc1 | – | 1.45 µM (active) |
| O=C(O)C(F)(F)C(F)(F)C(F)(F)C(=O)O | inactive | – |
| OCCCCC(F)(F)C(F)(F)C(F)(F)C(F)(F)F | inactive | – |
| COC(F)(C(F)F)C(F)(F)F (centres undefined) | inactive | – |

Experiment: BSK_3C_VCAM1: BioMAP Diversity Plus: 3C Assay for Vascular cell adhesion molecule 1 (VCAM1) Biomarker Activity (AID 2282999)
Settings: BioMAP 3C HUVEC, VCAM1 ELISA, cytokine-stimulated; actives raise or lower the signal
Outline: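 HUVEC primary cells, 24 h compound exposure; VCAM-1 by ELISA; gain/loss of signal fitted bidirectionally vs DMSO baseline.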

| SMILES | outcome | AC50 |
| --- | --- | --- |
| NCC(F)(F)C(F)(F)C(F)(F)C(F)(F)C(F)(F)C(F)(F)F | inactive | – |
| O=C1c2c(O)ccc(Nc3ccc(CCO)cc3)c2C(=O)c2c([N+](=O)[O-])ccc(O)c21 | – | 23.2 µM (active) |
| O=S(=O)(Cl)C(F)(F)C(F)(F)C(F)(F)C(F)(F)C(F)(F)C(F)(F)C(F)(F)C(F)(F)F | inactive | – |
| NC(=O)C(F)(F)C(F)(F)C(F)(F)C(F)(F)C(N)=O | inactive | – |
| OCC(F)(F)C(F)(F)C(F)(F)CO | inactive | – |
| CCN(CCO)S(=O)(=O)C(F)(F)C(F)(F)C(F)(F)C(F)(F)C(F)(F)C(F)(F)C(F)(F)C(F)(F)F | inactive | – |
| NC(=O)C(F)(F)C(F)(F)C(F)(F)C(F)F | inactive | – |
| O=C=Nc1cccc2c(N=C=O)cccc12 | inactive | – |
| CC1=CC2C3C=CC(C3)C2C1C (centres undefined) | inactive | – |
| O=C=NCc1cccc(CN=C=O)c1 | inactive | – |
| O=C(O)C(F)(F)OC(F)(F)C(F)(F)OC(F)(F)C(F)(F)OC(F)(F)F | inactive | – |
| NC(O)(C(F)(F)F)C(F)(F)F | inactive | – |
| O=C(Cl)C(F)(F)C(F)(F)C(F)(F)C(F)(F)C(F)(F)C(F)(F)C(F)(F)F | inactive | – |
| O=C(F)C1(F)C(F)(F)C(F)(F)C(F)(F)C(F)(F)C1(F)F | inactive | – |
| CCN(CC)c1ccc(C=O)cc1 | inactive | – |
| Cc1ccc(S(=O)(=O)C(I)I)cc1 | – | 3.06 µM (active) |
| O=C(O)C(F)(F)C(F)(F)C(F)(F)C(=O)O | inactive | – |
| OCCCCC(F)(F)C(F)(F)C(F)(F)C(F)(F)F | inactive | – |
| COC(F)(C(F)F)C(F)(F)F (centres undefined) | inactive | – |
